Results as given in PubChem BioAssay AID1159580 (chemical genetic matrix, 2015).
Where “and” joins values, the source holds several entries; their conditions need not be identical. Equal values may be shown once. Screen size: about 5,500 compounds; about 2,000 (36%) were called active. Inconclusive results (about 18%) are left out. Rule as the data show it: active = normalized growth mostly below about 0.91 (no sharp cut-off); inconclusive = no clear call, values can overlap the other calls; inactive = mostly above about 0.92. The list shows a part of the results.

Test: chemical genetic growth profiling, strain panel (AID 1159580);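 also: tested at 20 µM; growth read once vehicle control cultures reached saturation at 30 °C; 1 = growth at the plate median or of vehicle wells; lower values mean less growth of the strain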
Conditions: growth OD

Measured: normalized growth

COCCc1ccc(OCC(O)CNC(C)C)cc1 (stereo unspecified)
inactive: S. cerevisiae deletion strains, locus YJR075W, strain HOC1, stronger effect = lower value 1.01 | S. cerevisiae deletion strains, locus YKL009W, strain mrt4, stronger effect = lower value 1 | S. cerevisiae deletion strains, locus YKL068W, stronger effect = lower value 1.01 | S. cerevisiae deletion strains, locus YKL085W, strain MDH1 (second series), stronger effect = lower value 0.998 | S. cerevisiae deletion strains, locus YKL085W, strain MDH1, stronger effect = lower value 0.998 | S. cerevisiae deletion strains, locus YKL160W, strain elf1, stronger effect = lower value 0.98 | S. cerevisiae deletion strains, locus YKL190W, strain CNB1, stronger effect = lower value 1.01 | S. cerevisiae deletion strains, locus YKR001C, strain vps1, stronger effect = lower value 0.999 | S. cerevisiae deletion strains, locus YKR026C, strain gcn3, stronger effect = lower value 1 | S. cerevisiae deletion strains, locus YKR091W, strain srl3, stronger effect = lower value 0.988 | S. cerevisiae deletion strains, locus YLL001W, strain dnm1, stronger effect = lower value 0.935 | S. cerevisiae deletion strains, locus YLL026W, stronger effect = lower value 0.99 | S. cerevisiae deletion strains, locus YLL041C, strain sdh2, stronger effect = lower value 1 | S. cerevisiae deletion strains, locus YLR027C, strain aat2, stronger effect = lower value 1.02 | S. cerevisiae deletion strains, locus YLR039C, strain RIC1, stronger effect = lower value 0.989 | S. cerevisiae deletion strains, locus YLR058C, strain SHM2, stronger effect = lower value 1.01 | S. cerevisiae deletion strains, locus YLR102C, strain apc9, stronger effect = lower value 1.01 | S. cerevisiae deletion strains, locus YLR113W, strain HOG1, stronger effect = lower value 1.03 | S. cerevisiae deletion strains, locus YLR221C, strain rsa3, stronger effect = lower value 0.955 | S. cerevisiae deletion strains, locus YLR258W, strain gsy2, stronger effect = lower value 1.01 | S. cerevisiae deletion strains, locus YLR262C, strain YPT6 (second series), stronger effect = lower value 1 | S. cerevisiae deletion strains, locus YLR262C, strain YPT6, stronger effect = lower value 1 | S. cerevisiae deletion strains, locus YLR268W, strain sec22, stronger effect = lower value 1.08 | S. cerevisiae deletion strains, locus YLR320W, strain mms22, stronger effect = lower value 0.977 | S. cerevisiae deletion strains, locus YLR330W, strain CHS5, stronger effect = lower value 1.01 | S. cerevisiae deletion strains, locus YLR342W, strain FKS1 (second series), stronger effect = lower value 1.01 | S. cerevisiae deletion strains, locus YLR342W, strain FKS1, stronger effect = lower value 0.993 | S. cerevisiae deletion strains, locus YLR357W, strain rsc2, stronger effect = lower value 0.973 | S. cerevisiae deletion strains, locus YLR370C, strain arc18, stronger effect = lower value 0.99 | S. cerevisiae deletion strains, locus YLR371W, strain rom2, stronger effect = lower value 1.01 | S. cerevisiae deletion strains, locus YLR384C, strain iki3, stronger effect = lower value 0.991 | S. cerevisiae deletion strains, locus YLR418C, strain cdc73, stronger effect = lower value 0.986 | S. cerevisiae deletion strains, locus YML016C, strain PPZ1, stronger effect = lower value 1.01 | S. cerevisiae deletion strains, locus YML032C, strain rad52, stronger effect = lower value 1.03 | S. cerevisiae deletion strains, locus YML120C, strain ndi1, stronger effect = lower value 0.942 | S. cerevisiae deletion strains, locus YML124C, strain tub3, stronger effect = lower value 1.01 | S. cerevisiae deletion strains, locus YMR058W, strain fet3, stronger effect = lower value 0.989 | S. cerevisiae deletion strains, locus YMR078C, strain ctf18, stronger effect = lower value 1.01 | S. cerevisiae deletion strains, locus YMR125W, strain sto1, stronger effect = lower value 0.97 | S. cerevisiae deletion strains, locus YMR129W, stronger effect = lower value 0.996 | S. cerevisiae deletion strains, locus YMR205C, strain PFK2, stronger effect = lower value 0.962 | S. cerevisiae deletion strains, locus YMR223W, strain ubp8, stronger effect = lower value 0.995 | S. cerevisiae deletion strains, locus YMR231W, strain pep5, stronger effect = lower value 0.997 | S. cerevisiae deletion strains, locus YMR263W, strain SAP30, stronger effect = lower value 1.02 | S. cerevisiae deletion strains, locus YMR307W, strain GAS1, stronger effect = lower value 1.02 | S. cerevisiae deletion strains, locus YNL067W, strain RPL9B, stronger effect = lower value 1.02 | S. cerevisiae deletion strains, locus YNL071W, strain lat1, stronger effect = lower value 0.989 | S. cerevisiae deletion strains, locus YNL128W, strain TEP1, stronger effect = lower value 1.01 | S. cerevisiae deletion strains, locus YNL153C, strain GIM3, stronger effect = lower value 1.02 | S. cerevisiae deletion strains, locus YNL175C, strain NOP13, stronger effect = lower value 1.01 | S. cerevisiae deletion strains, locus YNL183C, strain NPR1, stronger effect = lower value 1 | S. cerevisiae deletion strains, locus YNL197C, strain WHI3, stronger effect = lower value 0.984 | S. cerevisiae deletion strains, locus YNL209W, strain ssb2, stronger effect = lower value 0.987 | S. cerevisiae deletion strains, locus YNL224C, strain SQS1, stronger effect = lower value 0.988 | S. cerevisiae deletion strains, locus YNL233W, strain BNI4, stronger effect = lower value 1.01 | S. cerevisiae deletion strains, locus YNL248C, strain rpa49, stronger effect = lower value 0.992 | S. cerevisiae deletion strains, locus YNL250W, strain rad50, stronger effect = lower value 1.01 | S. cerevisiae deletion strains, locus YNL271C, strain bni1, stronger effect = lower value 1.01 | S. cerevisiae deletion strains, locus YNL298W, strain CLA4, stronger effect = lower value 1.02 | S. cerevisiae deletion strains, locus YNL307C, strain MCK1, stronger effect = lower value 1.02 | S. cerevisiae deletion strains, locus YNL322C, strain KRE1 (second series), stronger effect = lower value 0.98 | S. cerevisiae deletion strains, locus YNL322C, strain KRE1, stronger effect = lower value 1 and 0.99 | S. cerevisiae deletion strains, locus YNR049C, strain mso1, stronger effect = lower value 0.978 | S. cerevisiae deletion strains, locus YNR052C, strain pop2, stronger effect = lower value 1.01 | S. cerevisiae deletion strains, locus YOL006C, strain TOP1, stronger effect = lower value 1.07 | S. cerevisiae deletion strains, locus YOL012C, strain htz1 0.79 | S. cerevisiae deletion strains, locus YOL147C, strain pex11, stronger effect = lower value 1.01 | S. cerevisiae deletion strains, locus YOR001W, strain rrp6, stronger effect = lower value 1.03 | S. cerevisiae deletion strains, locus YOR061W, strain CKA2, stronger effect = lower value 1.01 | S. cerevisiae deletion strains, locus YOR069W, strain VPS5, stronger effect = lower value 1.01 | S. cerevisiae deletion strains, locus YOR070C, strain gyp1, stronger effect = lower value 0.995 | S. cerevisiae deletion strains, locus YOR080W, strain dia2, stronger effect = lower value 0.985 | S. cerevisiae deletion strains, locus YOR083W, strain WHI5 (second series), stronger effect = lower value 0.999 | S. cerevisiae deletion strains, locus YOR083W, strain WHI5, stronger effect = lower value 0.981 | S. cerevisiae deletion strains, locus YOR106W, strain vam3, stronger effect = lower value 0.957 | S. cerevisiae deletion strains, locus YOR136W, strain idh2, stronger effect = lower value 1.01 | S. cerevisiae deletion strains, locus YOR144C, strain elg1, stronger effect = lower value 1.01 | S. cerevisiae deletion strains, locus YOR184W, strain ser1, stronger effect = lower value 1.02 | S. cerevisiae deletion strains, locus YOR231W, strain MKK1, stronger effect = lower value 1.03 | S. cerevisiae deletion strains, locus YOR265W, strain rbl2, stronger effect = lower value 0.995 | S. cerevisiae deletion strains, locus YOR270C, strain vph1, stronger effect = lower value 0.975 | S. cerevisiae deletion strains, locus YOR290C, strain snf2, stronger effect = lower value 0.91 | S. cerevisiae deletion strains, locus YOR316C, strain cot1, stronger effect = lower value 1.01 | S. cerevisiae deletion strains, locus YPL051W, strain arl3, stronger effect = lower value 1 | S. cerevisiae deletion strains, locus YPL055C, strain LGE1, stronger effect = lower value 0.989 and 1.01 | S. cerevisiae deletion strains, locus YPL078C, strain atp4, stronger effect = lower value 0.978 | S. cerevisiae deletion strains, locus YPL106C, strain sse1, stronger effect = lower value 0.971 | S. cerevisiae deletion strains, locus YPL240C, strain hsp82, stronger effect = lower value 0.992 | S. cerevisiae deletion strains, locus YPL241C, strain CIN2, stronger effect = lower value 1 and 0.974 | S. cerevisiae deletion strains, locus YPL256C, strain CLN2, stronger effect = lower value 1.1 | S. cerevisiae deletion strains, locus YPR119W, strain clb2, stronger effect = lower value 1.02 | S. cerevisiae deletion strains, locus YPR141C, strain kar3, stronger effect = lower value 1.02 | S. cerevisiae deletion strains, locus YPR163C, strain tif3, stronger effect = lower value 1.02 | S. cerevisiae deletion strains, locus YPR167C, strain met16, stronger effect = lower value 1.01 | S. cerevisiae deletion strains, strain wtn01, stronger effect = lower value 1.05 | S. cerevisiae strains, strain wild type, stronger effect = lower value 1.01
